MBNL1-CUG inh: blocks human MBNL1 binding to CUG repeat RNA; hit rate 0.036% among 280,000; Potency, µM (titrated, usually from 57.5 µM), for inactives: at the highest dose activity change, negative = inhibition, usual class: inhibitors; Q9NR56; TR-FRET MBNL1-His/biotin-(CUG)12 binding, 665/545 ratio; AID 2675; active = well fitted inhibition curve with a large enough effect in the signal ratio, with a control signal flat, not every such curve was filed as active; inconclusive = small, poorly fitted or top-dose-only effect, or effect the other way, or a change in a side signal; inactive = no such curve, though single readings can be large or run the other way; the % refers to the signal ratio; also: potency is read from the fitted curve at half-maximal effect; % is scaled to controls: 0 for no effect and ±100 for the full control effect
Target sequence (Q9NR56 whole entry, looked up): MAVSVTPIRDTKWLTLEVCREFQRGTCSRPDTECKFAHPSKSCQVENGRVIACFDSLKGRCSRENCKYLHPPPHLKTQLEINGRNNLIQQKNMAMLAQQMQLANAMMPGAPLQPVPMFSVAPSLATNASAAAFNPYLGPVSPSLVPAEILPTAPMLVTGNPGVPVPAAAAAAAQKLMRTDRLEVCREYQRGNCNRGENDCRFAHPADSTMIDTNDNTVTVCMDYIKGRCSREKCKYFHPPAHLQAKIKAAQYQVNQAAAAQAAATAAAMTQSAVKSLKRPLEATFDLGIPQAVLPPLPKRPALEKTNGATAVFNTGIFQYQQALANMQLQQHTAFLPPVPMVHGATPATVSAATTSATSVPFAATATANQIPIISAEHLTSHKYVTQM
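Compound titration spanned 92 nM–58 uM against the MBNL1-His/biotin-(CUG)12 complex. After 60 min at room temperature with 5 nM streptavidin-XL665 and 0.055 ng/ul terbium anti-His, ratiometric 665/545 nm emission (Ex 340 nm) normalized to controls.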
VP16 counter: counter-screen for ROR gamma inhibitors: Gal4-VP16 reporter; Drosophila S2 Gal4-VP16 UAS-luciferase, luminescence, 20 h; Potency, µM (series often up to 53.6 µM), without a hit: top-dose activity, negative = inhibition, most hits filed as inhibitors; hit rate 3.5% among 310,000;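 also: Gal4-VP16 expression switched on by copper sulfate through the metallothionein promoter; potency is read from the fitted curve at half-maximal effect; % is scaled to controls: 0 for no effect and ±100 for the full control effect; nearly all actives have a fitted effect of over 50% in size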
Six1-Eya2 inh: inhibitors of human Six1/Eya2 interaction; AlphaScreen GST-Six1/His-Eya2 binding, biochemical; active compounds read low; activity change, % (no concentration beside the values); AID 651725; hit rate 0.56% among 360,000; Q15475+O00167; in the data active = activity change below about -65%; inconclusive = mostly about -30% to -63%; also: % is scaled to controls: 0 for no effect and ±100 for the full control effect
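Six1/Eya2 binding was read as AlphaScreen signal after compounds were pinned into GST-Six1 plus His-tagged Eya2 (5X stock 250/500 nM) in pH 8.0 Tris/NaCl/TCEP buffer, beads added, then incubated 1 h, 37 C, dark.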
CtBP-E1A inh: CtBP/E1A binding inhibition. AlphaScreen GST-E1A/His-CtBP binding, 1536-well; active compounds read low. activity change, % (concentration not given with the values). hit rate 0.49% among 340,000; in the data active = activity change below about -65%; inconclusive = mostly about -30% to -63%; also: % is scaled to controls: 0 for no effect and ±100 for the full control effect
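AlphaScreen with 125 nM GST-E1A and 125 nM His-CtBP (5X stocks) in Tris pH 8.0, 300 mM NaCl, BSA, Tween 20, TCEP. Compounds preincubated 2 h at 37 deg C, then glutathione donor/nickel acceptor beads added for 1 h at 37 deg C in dark.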
RORg inh: inhibitors of mouse ROR gamma transcriptional activity | P51450 | Drosophila S2 Gal4-RORgamma UAS-luciferase reporter, 20 h | Potency, µM (top dose mostly 53.6 µM), for inactives: top-dose activity change, negative = inhibition, most hits filed as inhibitors | hit rate 5.4% among 310,000; also: potency is read from the fitted curve at half-maximal effect; % is scaled to controls: 0 for no effect and ±100 for the full control effect; nearly all actives have a fitted effect of over 60% in size
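Stably transfected Drosophila Schneider cells are the test system, with ROR gamma fused to Gal4 and luciferase under UAS control; luminescence is read after 20 hr of 700 uM copper sulfate induction at ambient temperature.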
CBFb RUNX1 block: blocks binding between human CBF-beta and RUNX1 | Q01196+Q13951 | AlphaScreen CBFb-His/RUNX1-biotin binding, biochemical | Potency, µM (highest dose often 59.8 µM), without a hit: at the top dose activity, negative = inhibition, hits mostly inhibitors | 230,000 tested, under 10 active | AID 1477; also: % of control where 0% means no effect
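CBFb-His/RUNX1-biotin, 30 nM each, preincubated 20 min RT; compound 15 min RT; Ni + streptavidin beads 50 ng each, 90 min RT; AlphaScreen read.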
* marks the source's active call; other numbers are inactive results; ? = inconclusive; / = no result shown; ! = a repeat was not active; [ ] = another dose, or the depositor's remark. An excerpt weighted towards active compounds, which were near 5.5% of everything screened. Unless noted, calls follow the shape of the dose curve; as a rule, active = well fitted curve in the direction sought with a large enough effect; inconclusive = small, poorly fitted or top-dose-only effect, or another doubt; inactive = no such curve, though single readings can be large; an effect the other way counts as inactive or inconclusive.

SMILES | MBNL1-CUG inh | VP16 counter | Six1-Eya2 inh | CtBP-E1A inh | RORg inh | CBFb RUNX1 block
O=C(c1ccc(C(F)(F)F)cc1)C1CCCN(C2CCSCC2)C1 (stereo not given) | -6% | -4% | -6 | 1 | -1% | 6%
C[C@H](N)Cc1ccccc1 | / | 4% | / | / | 9% | /
COC1C(O)C(C)O[C@@H](OC2CC[C@@]3(C)C4CC[C@]5(C)C(C6=CC(=O)OC6)CC[C@@]5(O)C4CC[C@@H]3C2)C1O (stereo not given in full) | / | -11% | / | / | ? | /
NC(Cc1ccc(Cl)cc1)c1csc(Nc2cnccn2)n1 (stereo not given) | / | / | -72* | ? | / | /
CCOc1ccc(N2C(=O)/C(=C/c3ccco3)C(=O)NC2=S)cc1 | 12% | 4% | -81* | / | 12% | /
OC[C@@H]1[C@@H](O)[C@H](O)[C@H]2[C@@H](O)CCN21 | / | -20% | / | / | -14% | 24%
Cc1ccc(C(=O)NC(=S)NNS(=O)(=O)c2ccc(C)cc2)cc1 | 44% | ? | -8 | 1 | 5.6µM* | 0%
Cc1ccc(-c2nc3ccccc3c(=O)n2-c2nccs2)cc1 | 38% | 11µM* | 7 | 2 | 5.6µM* | 1%
O=C(O)COc1nc(Cl)c(Cl)cc1Cl | / | 5% | / | / | 19% | 27%
O=c1c2ccccc2nc(/C=C/c2cccnc2)n1Cc1ccccc1 | ? | -13% | -71* | 1 | -31% | 3%
CCOC(=O)c1cc(C)sc1/N=C/C1C(=O)NC(=S)NC1=O | 3% | 4% | ? | 11 | 16µM* | 0%
O=C(N/N=C/c1c(O)n(CCc2ccccc2)c(=O)[nH]c1=O)c1ccccc1 | 17% | -9% | -20 | -20 | 14µM* | -1%
CC(=O)OCC12CC(OC(=O)CC(C)C)C(C)=CC1OC1C(O)C(OC(C)=O)C2(C)C12CO2 (stereo not given) | / | / | 1 | 2 | / | /
C[C@H]1C[C@@H](C)C(=O)[C@@H]([C@H](O)CC2CC(=O)NC(=O)C2)C1 | -1% | 2.8µM*! | 4 | 8 | 0.25µM*! | 12%
CCOP(=S)(OCC)SCn1c(=O)oc2cc(Cl)ccc21 | / | -20% | / | / | 38% | /
C[C@H]1O[C@@H](OC2CC[C@]3(C=O)[C@H]4CC[C@]5(C)[C@@H](C6=CC(=O)OC6)CC[C@]5(O)[C@@H]4CC[C@]3(O)C2)CC2OC(C)(C)OC21 (stereo not given in full) | 3% | -1% | 2 | / | 16µM* | /
C[C@@H]1O[C@H](O[C@H]2C[C@@H](O)[C@@]3(CO)[C@H]4[C@@H](O)C[C@]5(C)[C@@H](C6=CC(=O)OC6)CC[C@]5(O)[C@H]4CC[C@]3(O)C2)[C@@H](O)[C@H](O)[C@@H]1O | / | -8%[17 µM] | / | / | -9%[16.9 µM] | -4%[21.7 µM]
COC1=CC(=O)OC(CCc2ccccc2)C1 (stereo not given) | / | -1% | / | / | 14% | 13%[21.7 µM]
COc1ccccc1C(=O)C1CCCN(Cc2cnc(C)s2)C1 (stereo not given) | 1% | 0% | -1 | -1 | 39% | 0%
O=C(NNc1c(F)c(F)cc(F)c1F)c1cc2ccccc2oc1=O | ? | 1% | 2 | -5 | 29% | 4%
CC/C(=C\C=C\[C@@H]1C=C[C@@H]2CCC[C@H]2[C@@H]1C(=O)c1ccc[nH]1)[C@@H]1O[C@@H]([C@@H](C)C(=O)O)CC[C@@H]1C | 6% | 10µM* | -8 | -6 | ? | -17%
c1ccc(C2CO2)cc1 (stereo not given) | / | 7% | / | / | 0% | 4%[21.7 µM]
O=c1[nH]c(=O)n(-c2cccc3ccccc23)c(O)c1C=NCCCn1ccnc1 | -14% | -3% | 2 | 1 | -4% | 3%
Cn1c(NN=O)nc2ccccc21 | 15% | ? | ? | ? | 0.035µM* | -3%
Cn1c(=O)c2c(nc(N/N=C/c3c(O)n(-c4ccccc4)c(=S)[nH]c3=O)n2C)n(C)c1=O | -4% | -11% | -84* | -84* | -8% | /
SMILES | MBNL1-CUG inh | VP16 counter | Six1-Eya2 inh | CtBP-E1A inh | RORg inh | CBFb RUNX1 block
CN1C(=O)/C(=C\c2ccc(Br)s2)C(=O)NC1=S | 11% | ? | ? | -15 | ? | /
C[C@]12CCC3C(C=CC4=CC(=O)CC[C@]43C)C1CC[C@]2(O)CCC(=O)O (stereo not given in full) | / | ? | / | / | 32% | 10%
CC(C)[N+](=O)[O-] | / | 1% | / | / | 2% | 1%[21.7 µM]
O=C1NC(=S)NC(=O)C1=Cc1ccc(Br)s1 | 10% | 6.3µM* | 3 | / | 20µM* | /
CCN(CC)C(=O)c1ccc(NC(=O)c2cc(S(=O)(=O)N3CCCCCC3)ccc2OC)cc1 | / | / | -6 | 1 | / | /
COC(=O)C[C@]1(C(=O)OC)CN(C#N)N(c2ccc(Cl)cc2)C12c1ccccc1-c1ccccc12 | 8% | 3.2µM* | 7 | 13 | 5.6µM* | -15%
COc1ccc(CN2CCCC(C(=O)c3cccc(Cl)c3)C2)cc1 (stereo not given) | -8% | 6% | 6 | / | -9% | /
Cc1ccc2c(c1)c(C1=c3ccccc3=NC1=O)c(O)n2C | 7% | 3.5µM* | 14 | / | 7.1µM* | /
COc1ccc(C[C@@H]2NC[C@H](O)[C@@H]2OC(C)=O)cc1 | / | 0.04µM* | / | / | 0.32µM* | 1%[21.7 µM]
COC(=O)Nc1cccc(OC(=O)Nc2cccc(C)c2)c1 | / | -12% | / | / | -10% | 15%[21.7 µM]
CN(C)C(=O)Oc1ccc(OC(=O)N(C)C)cc1 | 2% | 2% | 25 | 0 | 28% | 5%
Cc1nc2ccccc2c(=O)n1-c1nccs1 | / | / | 2 | -7 | / | /
CC(C)c1ccc2c(c1O)CCC1C3=C(CC[C@]21C)C(=O)OC3 (stereo not given in full) | / | -28% | / | / | ? | /
C[C@@H]1Cc2c(Cl)cc(C(=O)N[C@H](Cc3ccccc3)C(=O)O)c(O)c2C(=O)O1 | / | ? | / | / | ? | 17%

High-throughput results from PubChem.
